The full data set covers some 7,900 targets. This sample favours those with a hit. About 0.6% of all pairs of compound and target were hits.
How the values were obtained:
Experiment in all cases: log2 fold change, soluble protein after heating vs DMSO (PISA); higher = thermal stabilisation; K562 cells, 10 uM, 30 min; active = over 0.2 and 3.5 SD of the protein, either way, in both replicates (recomputed)
[1] = compound: CS(=O)(=O)c1ccc(-c2cnc(N)c(C(=O)Nc3ccccc3)n2)cc1
Procedure, shortened: (§1)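 Thermal stability values are relative to control samples and come from duplicates. They are expressed as log2 fold changes. For measurement, K562 cells (2×10^6 cells/mL) received 10 μM compound for 30 min, and aliquots were heated for 3 min over 48°C-58°C, pooled, and extracted at 4°C in PBS with 0.5% NP-40. Soluble protein, the supernatant after 21,000xg for 90 min, was quantified by TMTpro 16plex LC-MS/MS with equalised channel sums.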

crizotinib = compound: C[C@@H](Oc1cc(-c2cnn(C3CCNCC3)c2)cnc1N)c1c(Cl)ccc(F)c1Cl [crizotinib]
Procedure, shortened: as §1

[2] = compound: C[C@@H]1COCCN1C2=NC(=NC(=C2)C3(CC3)S(=O)(=O)C)C4=C5C=CNC5=CC=C4
Procedure, shortened: as §1

[3] = compound: C[C@H](C1=CC=C(C=C1)C(=O)NC2=C3C=CNC3=NC=C2)N
Procedure, shortened: as §1

duvelisib = compound: C[C@H](Nc1ncnc2nc[nH]c12)c1cc2cccc(Cl)c2c(=O)n1-c1ccccc1 [duvelisib]
Procedure, shortened: as §1

gandotinib = compound: Cc1cc(Nc2cc(CN3CCOCC3)c3nc(C)c(Cc4ccc(Cl)cc4F)n3n2)n[nH]1 [gandotinib]
Procedure, shortened: as §1

tozasertib = compound: Cc1cc(Nc2cc(N3CCN(C)CC3)nc(Sc3ccc(NC(=O)C4CC4)cc3)n2)n[nH]1 [tozasertib]
Procedure, shortened: as §1

[4] = compound: Cc1cc(SCc2sc(-c3ccc(C(F)(F)F)cc3)nc2C)ccc1OCC(=O)O
Procedure, shortened: as §1

doramapimod = compound: Cc1ccc(-n2nc(C(C)(C)C)cc2NC(=O)Nc2ccc(OCCN3CCOCC3)c3ccccc23)cc1 [doramapimod]
Procedure, shortened: as §1

ispinesib = compound: Cc1ccc(C(=O)N(CCCN)[C@@H](c2nc3cc(Cl)ccc3c(=O)n2Cc2ccccc2)C(C)C)cc1 [ispinesib]
Procedure, shortened: as §1

bafetinib = compound: Cc1ccc(NC(=O)c2ccc(CN3CC[C@H](N(C)C)C3)c(C(F)(F)F)c2)cc1Nc1nccc(-c2cncnc2)n1 [bafetinib]
Procedure, shortened: as §1

[5] = compound: Cc1cccc(CC(=O)N2CCc3c2ccc(-c2cn(C)c4ncnc(N)c24)c3F)n1
Procedure, shortened: as §1

nilotinib = compound: Cc1cn(-c2cc(NC(=O)c3ccc(C)c(Nc4nccc(-c5cccnc5)n4)c3)cc(C(F)(F)F)c2)cn1 [nilotinib]
Procedure, shortened: as §1

[6] = compound: Cc1nc(Nc2n[nH]c3c2CN(C(=O)N[C@H](CN(C)C)c2ccccc2)C3(C)C)c2sccc2n1
Procedure, shortened: as §1

dasatinib = compound: Cc1nc(Nc2ncc(C(=O)Nc3c(C)cccc3Cl)s2)cc(N2CCN(CCO)CC2)n1 [dasatinib]
Procedure, shortened: as §1

[7] = compound: Cc1ncc(-c2ccnc(Nc3ccc(S(C)(=O)=O)cc3)n2)n1C(C)C
Procedure, shortened: as §1

[8] = compound: Cn1cc(-c2ccc3c(c2)CCN3C(=O)Cc2cccc(C(F)(F)F)c2)c2c(N)ncnc21
Procedure, shortened: as §1

[9] = compound: Cn1cc(-c2ccc3nnc(C(F)(F)c4ccc5ncccc5c4)n3n2)cn1
Procedure, shortened: as §1

tipifarnib = compound: Cn1cncc1[C@@](N)(c1ccc(Cl)cc1)c1ccc2c(c1)c(-c1cccc(Cl)c1)cc(=O)n2C [tipifarnib]
Procedure, shortened: as §1

mubritinib = compound: FC(F)(F)c1ccc(/C=C/c2nc(COc3ccc(CCCCn4ccnn4)cc3)co2)cc1 [mubritinib]
Procedure, shortened: as §1

Measured: log2 fold change

PLSCR1 (UniProt O15162)
Sequence of UniProt O15162 (O15162 whole entry, looked up): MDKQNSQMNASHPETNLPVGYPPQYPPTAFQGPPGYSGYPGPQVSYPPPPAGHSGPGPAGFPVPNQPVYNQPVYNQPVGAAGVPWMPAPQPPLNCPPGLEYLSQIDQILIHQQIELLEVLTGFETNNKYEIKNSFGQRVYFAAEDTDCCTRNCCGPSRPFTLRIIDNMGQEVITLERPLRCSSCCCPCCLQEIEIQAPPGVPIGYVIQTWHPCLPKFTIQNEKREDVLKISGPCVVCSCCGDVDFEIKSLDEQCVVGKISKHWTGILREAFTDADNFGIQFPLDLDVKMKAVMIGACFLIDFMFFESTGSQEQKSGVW
active: ispinesib -0.619
inactive: [1] 0.079 | crizotinib 0.017 | [2] 0.101 | [3] -0.024 | duvelisib 0.037 | gandotinib -0.096 | tozasertib -0.075 | [4] -0.017 | doramapimod 0.042 | bafetinib 0.011 | [5] 0.002 | nilotinib -0.004 | [6] -0.022 | dasatinib 0.052 | [7] -0.032 | [8] 0.024 | [9] 0.048 | tipifarnib 0.036 | mubritinib 0.148

PSMD7 (UniProt P51665)
Sequence of UniProt P51665 (P51665 whole entry, looked up): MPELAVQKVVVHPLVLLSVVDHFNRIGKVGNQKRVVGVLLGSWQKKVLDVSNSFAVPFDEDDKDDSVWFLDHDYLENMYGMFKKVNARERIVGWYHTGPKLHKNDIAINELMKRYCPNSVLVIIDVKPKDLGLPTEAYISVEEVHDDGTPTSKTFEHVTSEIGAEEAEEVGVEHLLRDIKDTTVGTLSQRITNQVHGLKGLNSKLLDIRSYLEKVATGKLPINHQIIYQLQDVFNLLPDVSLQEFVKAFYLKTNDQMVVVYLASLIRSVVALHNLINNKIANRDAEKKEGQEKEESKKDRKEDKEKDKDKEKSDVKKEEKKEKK
inactive: [1] 0.077 | crizotinib -0.001 | [2] -0.053 | [3] 0.072 | duvelisib -0.073 | gandotinib 0.078 | tozasertib 0.003 | [4] -0.003 | doramapimod 0.069 | ispinesib 0.018 | bafetinib 0.075 | [5] 0.009 | nilotinib 0.014 | [6] 0.065 | dasatinib 0.054 | [7] -0.033 | [8] -0.116 | [9] -0.01 | tipifarnib 0.079 | mubritinib 0.019

PNPLA2 (UniProt Q96AD5)
active: ispinesib -0.395
inactive: [1] 0.048 | crizotinib -0.055 | [2] 0.094 | [3] 0.095 | duvelisib 0.156 | gandotinib -0.303 | tozasertib -0.06 | [4] -0.065 | doramapimod 0.046 | bafetinib 0.084 | [5] -0.334 | nilotinib 0.049 | [6] -0.112 | dasatinib -0.113 | [7] -0.118 | [8] 0.056 | [9] 0.049 | tipifarnib -0.026 | mubritinib 0.113

PCYT1A (UniProt P49585)
Sequence of UniProt P49585 (P49585 whole entry, looked up): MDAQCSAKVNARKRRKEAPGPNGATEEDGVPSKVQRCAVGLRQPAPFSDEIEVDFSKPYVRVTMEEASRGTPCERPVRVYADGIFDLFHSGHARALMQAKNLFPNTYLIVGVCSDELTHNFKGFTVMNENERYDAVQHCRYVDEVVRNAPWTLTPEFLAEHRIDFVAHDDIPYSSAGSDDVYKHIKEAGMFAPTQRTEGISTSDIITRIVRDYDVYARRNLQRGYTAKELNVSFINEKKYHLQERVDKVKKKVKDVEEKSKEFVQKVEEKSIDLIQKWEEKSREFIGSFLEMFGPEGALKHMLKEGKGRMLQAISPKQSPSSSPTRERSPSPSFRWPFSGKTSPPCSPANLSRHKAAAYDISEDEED
active: nilotinib -1.47
inactive: [1] -0.031 | crizotinib -0.032 | [2] 0.092 | [3] -0.097 | duvelisib 0.081 | gandotinib -0.148 | tozasertib 0.072 | [4] 0.094 | doramapimod -0.008 | ispinesib 0.003 | bafetinib -0.142 | [5] 0.035 | [6] -0.129 | dasatinib -0.185 | [7] -0.04 | [8] 0.033 | [9] 0.001 | tipifarnib 0.006 | mubritinib 0.176

PRKD2 isoform 3 (UniProt Q9BZL6)
inactive: [1] -0.275 | crizotinib -0.39 | [2] 0.108 | [3] -0.111 | duvelisib 0.066 | gandotinib 0.017 | tozasertib 0.048 | [4] -0.014 | doramapimod 0.023 | ispinesib -0.129 | bafetinib -0.16 | [5] 0.045 | nilotinib -0.204 | dasatinib -0.139 | [7] -0.145 | [8] 0.057 | [9] 0.045 | tipifarnib -0.123 | mubritinib 0.099
active: [6] -0.698

PPP4R3B (UniProt Q5MIZ7)
Sequence of UniProt Q5MIZ7 (Q5MIZ7 whole entry, looked up): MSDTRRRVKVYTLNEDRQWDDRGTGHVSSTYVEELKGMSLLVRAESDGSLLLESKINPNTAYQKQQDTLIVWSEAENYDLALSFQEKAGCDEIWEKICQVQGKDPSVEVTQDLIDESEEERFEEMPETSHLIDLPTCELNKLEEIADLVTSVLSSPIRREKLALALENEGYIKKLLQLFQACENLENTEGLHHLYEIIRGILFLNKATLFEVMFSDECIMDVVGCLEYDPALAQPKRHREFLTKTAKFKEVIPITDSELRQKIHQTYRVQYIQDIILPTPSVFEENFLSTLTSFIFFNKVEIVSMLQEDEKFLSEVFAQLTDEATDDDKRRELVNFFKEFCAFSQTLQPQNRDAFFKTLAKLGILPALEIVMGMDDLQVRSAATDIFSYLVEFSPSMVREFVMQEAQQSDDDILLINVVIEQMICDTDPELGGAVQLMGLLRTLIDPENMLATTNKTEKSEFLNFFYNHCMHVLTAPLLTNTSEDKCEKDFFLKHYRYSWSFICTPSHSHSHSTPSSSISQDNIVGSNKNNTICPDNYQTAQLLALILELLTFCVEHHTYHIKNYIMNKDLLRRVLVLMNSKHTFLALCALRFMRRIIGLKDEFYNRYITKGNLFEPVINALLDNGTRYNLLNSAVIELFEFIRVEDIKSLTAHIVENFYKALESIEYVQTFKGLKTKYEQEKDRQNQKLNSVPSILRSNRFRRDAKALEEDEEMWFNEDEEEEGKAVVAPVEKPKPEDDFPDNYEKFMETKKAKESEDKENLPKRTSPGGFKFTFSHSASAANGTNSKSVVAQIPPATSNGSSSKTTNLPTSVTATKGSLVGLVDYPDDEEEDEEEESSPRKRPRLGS
inactive: [1] -0.003 | crizotinib 0.124 | [2] 0.064 | [3] -0.035 | duvelisib 0.048 | gandotinib -0.075 | tozasertib 0.149 | [4] 0.056 | doramapimod 0 | ispinesib 0.056 | bafetinib -0.054 | [5] 0.116 | nilotinib -0.032 | [6] -0.006 | dasatinib -0.03 | [7] -0.013 | [8] 0.037 | [9] 0.054 | tipifarnib -0.041 | mubritinib 0.006

PCID2 (UniProt Q5JVF3)
inactive: [1] 0.157 | crizotinib -0.171 | [2] -0.138 | [3] 0.246 | duvelisib -0.02 | gandotinib -0.149 | tozasertib -0.028 | [4] 0.058 | doramapimod -0.005 | ispinesib -0.096 | bafetinib 0.07 | [5] 0.078 | nilotinib -0.013 | [6] -0.061 | dasatinib -0.254 | [7] -0.02 | [8] 0.038 | [9] -0.036 | tipifarnib -0.071 | mubritinib 0.109

PTPMT1 (UniProt Q8WUK0)
active: crizotinib -0.546 | ispinesib -0.429
inactive: [1] 0.086 | [2] 0.039 | [3] -0.026 | duvelisib 0.118 | gandotinib -0.125 | tozasertib -0.001 | [4] 0.109 | doramapimod -0.036 | bafetinib -0.16 | [5] -0.003 | nilotinib 0.069 | [6] -0.013 | dasatinib -0.138 | [7] 0.029 | [8] -0.056 | [9] -0.132 | tipifarnib 0.026 | mubritinib -0.006

PC (UniProt P11498)
inactive: [1] 0.033 | crizotinib 0.103 | [2] 0.199 | [3] 0.167 | duvelisib 0.01 | gandotinib -0.143 | tozasertib -0.048 | [4] 0.024 | doramapimod 0.008 | ispinesib 0.186 | bafetinib 0.096 | [5] 0.102 | nilotinib -0.014 | [6] 0.121 | dasatinib 0.005 | [7] -0.007 | [8] 0.047 | [9] 0.074 | tipifarnib -0.097 | mubritinib 0.024

PCBP2 isoform 3 (UniProt Q15366)
inactive: [1] -0.036 | crizotinib -0.018 | [2] 0.06 | [3] -0.031 | duvelisib -0.006 | gandotinib -0.065 | tozasertib 0.056 | [4] 0.072 | doramapimod -0.008 | ispinesib 0.005 | bafetinib 0.037 | [5] 0.083 | nilotinib -0.095 | [6] -0.156 | dasatinib -0.132 | [7] -0.058 | [8] 0.007 | [9] 0.018 | tipifarnib -0.08 | mubritinib 0.004

PDPK1 (UniProt O15530)
active: crizotinib -0.282
inactive: [1] -0.066 | [2] 0.081 | [3] 0.013 | duvelisib -0.206 | gandotinib -0.173 | tozasertib -0.085 | [4] 0.015 | doramapimod 0.003 | ispinesib -0.143 | bafetinib -0.06 | [5] 0.051 | nilotinib -0.104 | [6] 0.089 | dasatinib -0.169 | [7] -0.084 | [8] 0.077 | [9] 0.011 | tipifarnib -0.043 | mubritinib 0.022

POLR1A (UniProt O95602)
inactive: [1] 0.076 | crizotinib -0.017 | [2] -0.116 | [3] 0.125 | duvelisib 0.111 | gandotinib -0.03 | tozasertib -0.145 | [4] 0.08 | doramapimod 0.141 | ispinesib -0.151 | bafetinib -0.11 | [5] 0.004 | nilotinib -0.051 | [6] 0.046 | dasatinib 0.046 | [7] -0.003 | [8] -0.16 | [9] -0.057 | tipifarnib 0.019 | mubritinib 0.069

PJA2 (UniProt O43164)
Sequence of UniProt O43164 (O43164 whole entry, looked up): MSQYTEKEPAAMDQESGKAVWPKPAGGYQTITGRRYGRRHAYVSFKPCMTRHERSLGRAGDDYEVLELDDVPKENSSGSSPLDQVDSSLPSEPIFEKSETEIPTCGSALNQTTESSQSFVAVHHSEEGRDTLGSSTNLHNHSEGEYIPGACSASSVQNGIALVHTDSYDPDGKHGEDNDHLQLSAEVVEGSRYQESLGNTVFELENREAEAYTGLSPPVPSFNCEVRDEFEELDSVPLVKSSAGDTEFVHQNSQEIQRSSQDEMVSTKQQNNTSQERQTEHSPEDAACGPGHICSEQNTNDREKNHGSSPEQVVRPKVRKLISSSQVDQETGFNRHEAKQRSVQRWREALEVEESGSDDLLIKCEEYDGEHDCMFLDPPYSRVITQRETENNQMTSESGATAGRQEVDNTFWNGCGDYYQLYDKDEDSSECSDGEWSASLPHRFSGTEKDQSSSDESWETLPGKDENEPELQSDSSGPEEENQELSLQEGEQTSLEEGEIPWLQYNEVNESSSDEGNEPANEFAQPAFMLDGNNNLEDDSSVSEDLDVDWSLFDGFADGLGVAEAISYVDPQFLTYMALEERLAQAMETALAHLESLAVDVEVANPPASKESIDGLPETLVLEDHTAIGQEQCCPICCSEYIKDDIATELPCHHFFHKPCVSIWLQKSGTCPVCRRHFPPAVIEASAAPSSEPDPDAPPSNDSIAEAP
inactive: [1] 0.032 | crizotinib -0.042 | [2] -0.126 | [3] 0.091 | duvelisib -0.021 | gandotinib 0.097 | tozasertib -0.018 | [4] -0.118 | doramapimod 0.033 | ispinesib -0.098 | bafetinib -0.121 | [5] -0.072 | nilotinib 0.023 | [6] -0.021 | dasatinib 0.036 | [7] -0.04 | [8] -0.06 | [9] 0.008 | tipifarnib 0.071 | mubritinib 0.018

PFAS (UniProt O15067)
Sequence of UniProt O15067 (O15067 whole entry, looked up): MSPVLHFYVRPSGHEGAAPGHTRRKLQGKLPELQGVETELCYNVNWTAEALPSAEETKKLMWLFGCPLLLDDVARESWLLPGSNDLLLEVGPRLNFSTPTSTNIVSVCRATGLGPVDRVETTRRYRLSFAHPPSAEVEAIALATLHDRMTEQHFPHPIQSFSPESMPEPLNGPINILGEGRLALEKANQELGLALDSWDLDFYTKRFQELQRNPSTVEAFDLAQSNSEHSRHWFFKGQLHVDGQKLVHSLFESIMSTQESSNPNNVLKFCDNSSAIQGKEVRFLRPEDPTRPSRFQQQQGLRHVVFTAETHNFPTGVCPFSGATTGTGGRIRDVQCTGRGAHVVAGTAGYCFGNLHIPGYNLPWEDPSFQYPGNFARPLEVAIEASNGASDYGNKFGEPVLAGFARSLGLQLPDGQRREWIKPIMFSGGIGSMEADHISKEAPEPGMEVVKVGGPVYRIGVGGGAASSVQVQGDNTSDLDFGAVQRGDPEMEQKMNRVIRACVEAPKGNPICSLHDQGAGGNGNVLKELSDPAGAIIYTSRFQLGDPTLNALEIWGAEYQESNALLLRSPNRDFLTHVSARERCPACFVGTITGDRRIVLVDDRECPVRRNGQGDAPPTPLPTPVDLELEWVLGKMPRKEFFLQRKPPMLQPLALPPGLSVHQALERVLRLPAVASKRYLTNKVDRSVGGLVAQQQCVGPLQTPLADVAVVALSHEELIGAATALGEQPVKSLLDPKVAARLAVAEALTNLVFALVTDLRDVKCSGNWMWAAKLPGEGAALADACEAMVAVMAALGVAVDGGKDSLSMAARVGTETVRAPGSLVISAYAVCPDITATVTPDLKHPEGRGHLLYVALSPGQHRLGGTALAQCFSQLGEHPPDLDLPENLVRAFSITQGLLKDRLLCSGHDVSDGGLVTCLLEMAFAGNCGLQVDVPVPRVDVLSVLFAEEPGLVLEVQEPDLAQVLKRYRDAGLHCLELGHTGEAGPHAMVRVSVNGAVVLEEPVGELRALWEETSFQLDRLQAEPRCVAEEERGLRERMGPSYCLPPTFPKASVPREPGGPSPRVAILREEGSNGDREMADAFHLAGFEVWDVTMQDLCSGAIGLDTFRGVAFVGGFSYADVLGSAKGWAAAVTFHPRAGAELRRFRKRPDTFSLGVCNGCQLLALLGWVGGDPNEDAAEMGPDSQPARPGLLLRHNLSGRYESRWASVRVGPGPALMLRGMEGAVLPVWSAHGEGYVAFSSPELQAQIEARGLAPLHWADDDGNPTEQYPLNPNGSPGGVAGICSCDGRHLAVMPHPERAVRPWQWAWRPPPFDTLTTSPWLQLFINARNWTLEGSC
active: nilotinib -0.359 | [8] 0.341 | mubritinib 0.52
inactive: [1] -0.062 | crizotinib 0.124 | [2] 0.014 | [3] 0 | duvelisib -0.026 | gandotinib -0.152 | tozasertib -0.132 | [4] 0.081 | doramapimod -0.018 | ispinesib 0.128 | bafetinib 0.033 | [5] 0.311 | [6] -0.113 | dasatinib -0.003 | [7] 0.059 | [9] 0.06 | tipifarnib 0.018

POTEI (UniProt P0CG38)
Sequence of UniProt P0CG38 (P0CG38 whole entry, looked up): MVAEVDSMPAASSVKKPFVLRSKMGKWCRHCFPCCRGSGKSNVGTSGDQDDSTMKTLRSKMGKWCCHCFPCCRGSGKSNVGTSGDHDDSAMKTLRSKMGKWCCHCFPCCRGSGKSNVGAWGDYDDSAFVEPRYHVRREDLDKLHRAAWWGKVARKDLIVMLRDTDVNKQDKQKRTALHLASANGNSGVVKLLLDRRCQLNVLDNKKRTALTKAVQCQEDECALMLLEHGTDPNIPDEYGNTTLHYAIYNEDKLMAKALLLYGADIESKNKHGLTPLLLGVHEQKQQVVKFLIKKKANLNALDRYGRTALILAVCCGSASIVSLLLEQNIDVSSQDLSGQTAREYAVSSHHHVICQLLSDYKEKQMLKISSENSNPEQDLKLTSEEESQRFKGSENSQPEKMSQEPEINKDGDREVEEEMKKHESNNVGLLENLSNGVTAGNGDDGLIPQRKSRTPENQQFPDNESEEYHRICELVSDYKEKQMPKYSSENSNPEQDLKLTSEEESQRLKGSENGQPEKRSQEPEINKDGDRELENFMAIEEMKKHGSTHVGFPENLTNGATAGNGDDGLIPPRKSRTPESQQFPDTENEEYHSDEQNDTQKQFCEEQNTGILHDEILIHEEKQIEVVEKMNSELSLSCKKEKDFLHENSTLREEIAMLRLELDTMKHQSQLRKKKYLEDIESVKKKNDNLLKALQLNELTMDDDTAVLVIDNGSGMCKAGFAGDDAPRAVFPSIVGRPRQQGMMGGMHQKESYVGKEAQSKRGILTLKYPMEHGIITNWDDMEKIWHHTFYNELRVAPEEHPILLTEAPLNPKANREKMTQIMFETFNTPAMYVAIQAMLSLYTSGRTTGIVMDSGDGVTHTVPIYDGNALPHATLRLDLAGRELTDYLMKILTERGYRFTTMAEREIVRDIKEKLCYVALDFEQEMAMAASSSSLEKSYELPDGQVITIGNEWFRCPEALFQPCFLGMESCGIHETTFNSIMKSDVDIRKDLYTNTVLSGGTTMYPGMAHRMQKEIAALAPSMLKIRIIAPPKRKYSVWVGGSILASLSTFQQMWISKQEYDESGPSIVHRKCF
inactive: [1] -0.009 | crizotinib 0.109 | [2] 0.241 | [3] -0.096 | duvelisib 0.019 | gandotinib -0.019 | tozasertib 0.032 | [4] -0.021 | ispinesib 0.131 | bafetinib -0.052 | [5] -0.02 | nilotinib 0.046 | [6] -0.049 | dasatinib 0.087 | [7] 0.043 | [8] -0.005 | [9] -0.003 | tipifarnib -0.019 | mubritinib 0.004
active: doramapimod -0.739

PRKAR1A (UniProt P10644)
inactive: [1] 0.209 | crizotinib 0.259 | [2] 0.03 | [3] 0.173 | duvelisib 0.208 | gandotinib 0.139 | tozasertib 0.041 | [4] 0.001 | doramapimod 0 | ispinesib -0.06 | bafetinib 0.232 | [5] -0.006 | nilotinib 0.12 | [6] 0.195 | dasatinib -0.046 | [7] 0.152 | [8] 0 | [9] 0.281 | tipifarnib 0.231 | mubritinib -0.169

Reference: the supplement of paper PMC10849652
